The panel holds about 83,000 compounds, 20% with a hit somewhere; the sample as a whole holds those more often.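 How to read the values: 0–100, growth inhibition (40 = 60% inhibited); 0, no net growth; -100 to 0, cell death (-40 = 40% of starting cells died; -100 = all dead).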 Values without a mark were called inactive. Active and inactive are the calls of the source. Rule for the calls: active = growth percent below 10; inactive = the rest.
Tests used:
Experiment in all cases: NCI-60 one-dose screen, 48 h (100 = growth as untreated, 0 = no growth, -100 = all killed)
Conditions in all cases: 10 µM unless noted
SK-MEL-2 melanoma = test system: SK-MEL-2 melanoma
EKVX NSCLC = test system: EKVX NSCLC
SN12C renal = test system: SN12C renal
UO-31 renal = test system: UO-31 renal
TK-10 renal = test system: TK-10 renal
ACHN renal = test system: ACHN renal
CAKI-1 renal = test system: CAKI-1 renal
A498 renal = test system: A498 renal
CCRF-CEM leukemia = test system: CCRF-CEM leukemia
MOLT-4 leukemia = test system: MOLT-4 leukemia

| Structure (SMILES) | growth (SK-MEL-2 melanoma) | growth (EKVX NSCLC) | growth (SN12C renal) | growth (UO-31 renal) | growth (TK-10 renal) | growth (ACHN renal) | growth (CAKI-1 renal) | growth (A498 renal) | growth (CCRF-CEM leukemia) | growth (MOLT-4 leukemia) |
| --- | --- | --- | --- | --- | --- | --- | --- | --- | --- | --- |
| O=C(OCCCCOC(=O)n1cnc2ccccc21)n1cnc2ccccc21 | 101% | 98.7% | 96% | 78.9% | 110% | 101% | 93.2% | 89.3% | 101% | 86.2% |
| C=C1C(=O)O[C@H]2[C@H]1CC/C(Cn1cc(-c3ccsc3)nn1)=C\CC[C@@]1(C)O[C@@H]21 | -21.5% (active) | -80.3% (active) | -18.3% (active) | -91.5% (active) | -50.6% (active) | -90.5% (active) | -53.5% (active) | -4.99% (active) | -24.7% (active) | -13.3% (active) |
| CS(=O)(=O)N(c1cc(-c2ccc3ncnc(Nc4cccc(Cl)c4)c3c2)cnc1Cl)S(C)(=O)=O | -20% (active) | -3.18% (active) | 21.6% | 2.2% (active) | 2.1% (active) | 11.7% | 6.68% (active) | -28% (active) | 20.2% | -10.5% (active) |
| NC(=O)c1ccc2c(c1)OCO2 | 114% | 95.1% | 108% | 102% | 91.7% | 109% | 93.5% | 86.8% | 102% | 105% |
| CCCS(=O)(=O)c1nc(NC2CC2)cc(-c2ccc3c(ccn3C3CC(C)(C)NC(C)(C)C3)c2)n1 | 54.5% | 22.6% | -77.9% (active) | -66.1% (active) | -56% (active) | -90.3% (active) | 85.1% | 108% | -13.7% (active) | 55.9% |
| O=c1cc(C2NCCc3c2[nH]c2ccccc32)c2c(ccc3ccccc32)o1 (stereo not given) | 36.2% | 75.3% | 87.5% | 26.2% | 71.7% | 31.7% | 15.5% | 46.3% | 77.8% | 75.1% |
| CC(=O)c1cc(C(=O)c2ccc3c(c2)Sc2ccccc2N3)c2cc(C)ccn12 | 35.8% | 31.1% | 23.1% | 28.4% | -25.7% (active) | 22.9% | 19% | -16.4% (active) | 11.1% | 13.1% |
| CC(Br)C(OC(=O)c1ccccc1Cl)c1cc2c(cc1Br)OCO2 (stereo not given) | 90.4% | 76.6% | 98.9% | 49.1% | 82.1% | 88.2% | 70% | 88.5% | 103% | 75.6% |
| OC1CC2c3ccccc3C1c1ccccc12 (stereo not given) | 117% | 108% | 106% | 95.7% | 96.9% | 111% | 94.5% | 125% | 104% | 106% |
| CCN(CC)CCSc1c2ccc(Cl)cc2nc2ccc(OC)cc12 | 100% | 97.1% | 90.1% | 88.5% | 84.1% | 87.6% | 91.3% | 100% | 12.7% | 48.1% |
| CCC(=O)Oc1ccc2c(c1)CC[C@@H]1[C@@H]2CC[C@]2(C)C[C@H](OC(=O)CC)C[C@@H]12 | 75.1% | 62.7% | 70.4% | 71.7% | 105% | 73% | 64.8% | 7.94% (active) | 74.6% | 51.1% |
| CC1CCc2c(sc(NC(=O)CSc3nnc4ccccn34)c2C(N)=O)C1 (stereo not given) | 48.4% | 150% | 102% | 110% | 179% | 96.7% | 95.7% | 133% | 101% | 108% |
| CCOC(=O)c1cc(/C(=N\O)c2cc(OC)c(OC)c(OC)c2)n2cc(C)cc(C)c12 | 2.79% (active) | 37.7% | 30.3% | 48.7% | 26.7% | 10.5% | 37.1% | -6.21% (active) | 9.43% (active) | 9.33% (active) |
| CC1(C)OC2COC3(C(=O)O)OC(C)(C)OC3C2O1 (stereo not given) | 93.1% | 97% | 91.4% | 92.3% | 94.7% | 94.4% | 103% | 91.7% | 128% | 104% |
| O=C(Nc1ccc(I)cc1)c1cccc([N+](=O)[O-])c1O | -11.9% (active) | 8.49% (active) | 20.3% | -0.371% (active) | 7.73% (active) | 21.8% | 13.4% | -6.2% (active) | 25.9% | 8.55% (active) |
| O=C(O)c1ccc(-n2cc(CNc3ccc(C(F)(F)F)cc3)c(-c3ccccc3)n2)cc1 | 93.8% | 91.8% | 94.6% | 80.5% | 110% | 88.9% | 87.2% | 87.6% | 91.4% | 76.5% |
| CN(C)CCCNC(=O)C(c1ccccc1)c1ccccc1 | 95.6% | 106% | 96.8% | 84.1% | 88.2% | 93.5% | 99.5% | 104% | 100% | 85.3% |
| c1ccc2c(c1)Oc1ccccc1C2C1c2ccccc2Oc2ccccc21 | 92.6% | 84.9% | 101% | 73.5% | 93.4% | 87.7% | 74.5% | 91.8% | 98.3% | 79.5% |
| COc1ccc(/C(=N/O)c2cc(F)c(F)c(OC)c2F)cc1O | 3.65% (active) | 45.5% | 45.7% | 52.6% | 88.7% | 48.4% | 28.1% | 2.7% (active) | 15.5% | 37.4% |
| COC(=O)CCCCCCN=Cc1c(O)c(O)c(C(C)C)c2cc(C)c(-c3c(C)cc4c(C(C)C)c(O)c(O)c(C=NCCCCCCC(=O)OC)c4c3O)c(O)c12 | 24.7% | 23.9% | 22.8% | 21.8% | 12.4% | 21.6% | 65.4% | 46.1% | 16.1% | 15.8% |
| CCN(Cc1ccc(CN(CC)C(=O)C(Br)Br)cc1)C(=O)C(Br)Br | 76.9% | 31.3% | 48.9% | 52.2% | 48.1% | 12.1% | 28.3% | 38.3% | 24.9% | 34.2% |
| CC(Br)C(O)c1cc2c(cc1Br)OCO2 (stereo not given) | 115% | 104% | 112% | 88.6% | 114% | 109% | 90.5% | 127% | 101% | 104% |
| CC(C)(C)c1cc(-c2nc3ccc(N4CCN(CCO)CC4)cc3[nH]2)cc(C(C)(C)C)c1O | 81.8% | 92.9% | 85.8% | 72.4% | 87.6% | 89.2% | 63.2% | 86.1% | 29.5% | 32.9% |
| CCOC(=O)CC/C(C)=N\Nc1ccc([N+](=O)[O-])cc1 | 58.8% | 51.9% | 77.6% | 30.3% | 58.2% | 36.8% | 40.6% | 85.1% | 41.7% | 35.4% |
| CCCCn1c(=O)c(C2CNC(=O)c3ccccc3N2)cc2ccccc21 (stereo not given) | 106% | 103% | 85.7% | 93.1% | 109% | 98.2% | 85.8% | 88.7% | 110% | 46.4% |
| O=C1CCCCN1CCCCC#Cc1ccccc1C#Cc1ccc([N+](=O)[O-])cc1 | 5.87% (active) | 74.8% | 67.4% | 7.05% (active) | 80.6% | 34% | 58.4% | 59.7% | 21.4% | 18.7% |
| COc1ccc(/C(=N/O)c2cc(OC)c(OC)c(OC)c2)c(OC)c1N | 36.5% | 47.4% | 52.8% | 49.3% | 35.3% | 43.3% | 23.9% | -4.33% (active) | 22.3% | 27.8% |

From PubChem BioAssay (NCI)
